Mcl1 Bid PPI – Mcl-1/Bid binding inhibitors, primary screen, biochemical, TR-FRET, 1536-well. Induced myeloid leukemia cell differentiation protein Mcl-1 (Homo sapiens), Q07820. TR-FRET Mcl-1/Bid-Dy647 peptide binding. inhibition, % at 21.7 µM. 220,000 compounds, 0.97% hits;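 active means compounds that cut the binding signal by more than half at the single screening dose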;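 further: His-tagged Mcl-1 with europium anti-His antibody binding Bid BH3 peptide; 0% = Mcl-1 plus peptide wells and 100% = peptide-only wells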
Target sequence (Q07820 whole entry, looked up): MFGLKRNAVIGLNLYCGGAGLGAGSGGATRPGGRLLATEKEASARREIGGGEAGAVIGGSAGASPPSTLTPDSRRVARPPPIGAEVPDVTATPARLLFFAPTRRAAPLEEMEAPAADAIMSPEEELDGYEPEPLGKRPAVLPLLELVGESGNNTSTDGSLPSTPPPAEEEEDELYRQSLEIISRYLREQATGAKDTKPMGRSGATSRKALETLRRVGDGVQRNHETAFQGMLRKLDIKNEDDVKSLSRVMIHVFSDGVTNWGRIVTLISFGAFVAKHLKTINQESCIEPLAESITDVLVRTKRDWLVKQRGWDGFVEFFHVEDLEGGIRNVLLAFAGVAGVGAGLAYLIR
14-3-3 Bad PPI – inhibitors of 14-3-3 zeta/Bad binding, primary screen, biochemical, TR-FRET, bovine 14-3-3 zeta; TR-FRET 14-3-3zeta/Dy647-pBad peptide displacement, 1 h; inhibition, % at 21.7 µM; 14-3-3 protein zeta/delta (Bos taurus), P63103; AID 781, 2007; 220,000 compounds, 0.71% hits;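 active means inhibition above about 70%, limit read from the data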;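 further: 0% = full 14-3-3 plus peptide FRET controls and 100% = background without 14-3-3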
Target sequence (P63103 whole entry, looked up): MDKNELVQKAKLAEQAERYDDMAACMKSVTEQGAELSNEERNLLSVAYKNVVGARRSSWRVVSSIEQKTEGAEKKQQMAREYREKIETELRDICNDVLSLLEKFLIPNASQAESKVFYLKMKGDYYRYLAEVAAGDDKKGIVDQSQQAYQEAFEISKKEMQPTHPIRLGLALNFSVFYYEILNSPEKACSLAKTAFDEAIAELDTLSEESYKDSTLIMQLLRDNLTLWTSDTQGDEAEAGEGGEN
Mcl-1 Bim block – inhibitors of Bim peptide binding to Mcl-1, primary screen, biochemical, bead-based flow cytometry, multiplex | Induced myeloid leukemia cell differentiation protein Mcl-1 (Homo sapiens), Q07820 | Bim peptide-Mcl-1 binding | inhibition, % at 10 µM | 190,000 compounds, 0.1% hits; in the data active means inhibition above about 40%;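 further: 0% = no compound tracer wells and 100% = peptide blocker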
Arbovirus inh – antivirals against arbovirus infection, primary screen, cell-based, full library, 10K replicate subset; arbovirus infection cell-based antiviral screen; inhibition, % at 10 µM; 200,000 compounds, 0.37% hits; AID 1251, 2008; in the data active means inhibition above about 30%
Mcl1 Noxa PPI – Mcl-1/Noxa binding inhibitors, primary screen, biochemical, TR-FRET, 1536-well; inhibition, % at 21.7 µM; TR-FRET Mcl-1/Noxa peptide binding, 2 h; Induced myeloid leukemia cell differentiation protein Mcl-1 (Homo sapiens), Q07820; 220,000 compounds, 1.5% hits;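 active means compounds that cut the protein-peptide binding signal by more than 50% relative to plate controls in a single-dose test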;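 further: His-tagged Mcl-1 with rhodamine Noxa BH3 peptide and terbium anti-His antibody; 0% = Mcl-1 plus Noxa peptide wells and 100% = peptide-only wells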
Numbers without * were called inactive; . = no result given; ! = a repeat was not active; [ ] = dose if it differs, or a comment. This is a sample that favours compounds with a hit; in the whole collection about 3% have one here.

SMILES	Mcl1 Bid PPI	14-3-3 Bad PPI	Mcl-1 Bim block	Arbovirus inh	Mcl1 Noxa PPI
CC(=O)Nc1ccccc1C(=O)C(=O)Nc1ccc(C(=O)N2CCOCC2)cc1	-10	-5	0	4	11
CC(C)N(CCc1ccncc1)C(=S)Nc1cccc(Cl)c1	-51	-1	-4	22	21
CC1(c2ccc(Cl)cc2Cl)OCC(Cn2ccnc2)O1 (centres undefined)	80*	41	1	-24	23
Cc1cccc(-c2oc(C)c(C)[n+]2[O-])c1	26	72*	-2	3	16
Nc1ccccc1Nc1cc(-c2ccccc2)nn1-c1cccc(Cl)c1	-60	-7	-5	1	12
COc1ccc(NC(=O)Nc2nnc(CC(=O)NCc3ccccc3)s2)cc1	91*	-10	0	-2	1
CCOc1cc(/C=C2\SC(=O)N=C2N)ccc1O	-49	-11	8	-10	52*
Cc1ccc(S(=O)(=O)c2c(COC(=O)c3ccc(Cl)cc3)c(-c3ccccc3)nn2C)cc1	10	-3	15	-27	17
OCC1CCCC(n2cnc3c(=S)nc[nH]c32)O1 (centres undefined)	-44	-15	.	.	4
O=C(Nc1ccc(Cl)c([N+](=O)[O-])c1)c1ccncc1	2	-4	-2	0	4
CCN(CC)CCCN1C(=O)CSC1c1ccc([N+](=O)[O-])cc1 (centres undefined)	-21	-7	0	3	18
Cc1cc(=O)oc2cc(OCC(=O)N3CCOCC3)ccc12	13	13	-11	-4	64*
Cc1cc(-n2cnnn2)ccc1C(C)C	-37	-9	1	2	-6
COc1ccc(NC(=O)C2=C(C)NC(=O)NC2c2cccc(OC)c2OC)c(OC)c1 (centres undefined)	0	-10	43*	-1	-12
O=c1cc(-c2ccccc2Cl)oc2c(NS(=O)(=O)c3cccs3)ccc(O)c12	-47	-2	.	.	-9
O=C(CN1CCN(Cc2ccccc2)CC1)N/N=C/c1cccs1	-4	-6	.	.	3
CN(C)C(=O)C1CCC(=O)N1Cc1cccs1 (centres undefined)	-29	88*	1	2	3
CCN(CC)c1ccc(NC(=O)COC(=O)c2cccs2)cc1	-23	-10	-5	2	30
O=C(O)c1ccc(-n2cccc2/C=C2/NC(=O)N(c3ccccc3)C2=O)cc1	-34	65	.	.	72*
O=C(CN1C(=O)c2ccccc2C1=O)OCC(=O)N1CCc2ccccc2C1	-43	-6	-8	3	1
CCOC(=O)Nc1sc(=S)n(C)c1C	-31	84*	-3	-6	17
C/C(=N\OCC(=O)Nc1ccc(F)c(F)c1F)c1cc2ccccc2o1	12	-2	-5	8	20
COc1ccccc1NC(=O)CC(c1ccc(OC(C)C)cc1)c1ccccc1OC (centres undefined)	-26	-6	-19	9	-11
Cn1c(SCC(=O)Nc2ccc3nc(SCC(=O)NC4CC4)sc3c2)nnc1-c1ccccc1	8	5	-2	2	12
COC(=O)C(NC(=O)C(C)NC(=O)OCc1ccccc1)C(C)C (centres undefined)	-16	4	.	.	-15
SMILES	Mcl1 Bid PPI	14-3-3 Bad PPI	Mcl-1 Bim block	Arbovirus inh	Mcl1 Noxa PPI
CCCCNC(=O)C1CCN(C/C(C)=C/c2ccccc2)CC1	14	71*	0	-7	12
O=C(O)C1Cc2ccccc2CN1S(=O)(=O)/C=C/c1ccccc1 (centres undefined)	-31	86*	-3	11	41
CC(Nc1ccc(N2CCOCC2)cc1)C(=O)N1c2ccccc2CC1C (centres undefined)	-53	84*	.	.	18
COC(=O)CC1C(=O)NCCN1Cc1cn(-c2ccc(C)cc2)nc1-c1cccc(C)c1 (centres undefined)	-12	-1	-1	-4	8
CCC(C)Nc1nc2c(c(=O)n(C)c(=O)n2C)n1C (centres undefined)	-7	-9	.	.	0
CC(Oc1ccc(-c2ccccc2)c(F)c1)c1ccn(S(=O)(=O)c2ccc(Cl)cc2)n1 (centres undefined)	0	-6	-2	16	5
O=C1c2ccccc2C(=O)C1Cc1cccc2ccccc12	89*	14	0	4	42
O=C(/C=C/c1ccc(Cl)cc1Cl)N1CCN(c2ccccc2[N+](=O)[O-])CC1	-15	13	0	11	14
Cc1cccc(C(=O)NC(=S)NCc2cccnc2)c1	-40	-11	-6	5	18
Nc1scc2c(C(=O)N/N=C/c3ccc(Cl)cc3)nn(-c3ccccc3)c(=O)c12	4	-3	1	-13	94*
CN1CCN(CCCNC(=O)c2ccc(/C=C3/Sc4ccccc4N(Cc4cccc(Cl)c4)C3=O)cc2)CC1	-51	77*	-1	-30	28
COC(=O)N/N=C\c1cccc(OC(=O)c2cccs2)c1	-12	-14	0	3	13
O=[N+]([O-])c1ccc2nc(-c3ccc(Cl)cc3)[nH]c2c1	-3	9	-3	-13	45
O=C(N/N=C/c1ccc2ncccc2c1)c1ccco1	-31	-11	3	4	52*
Cc1ccc2c(c1)c1c(n2CC(O)Cn2nc(C)c(Br)c2C)CCCC1 (centres undefined)	-29	-20	0	-37	10
CCOc1cccc(CNCCO)c1OCc1ccc(Cl)cc1Cl	72*	4	-6	-13	29
Cc1ccc(-c2nc3s/c(=C\c4ccco4)c(=O)n3n2)cc1	22	-4	-3	4	52*
CSc1nc2cc(C)nn2c(-c2ccccc2)c1C#N	-7	94*	.	.	-10
O=C(N/N=C/c1ccc(Cl)c([N+](=O)[O-])c1)c1cc(-c2ccc3c4c(cccc24)CC3)n[nH]1	23	23	.	.	64*
FC(F)(F)c1cccc(N2CCN(CC3CC=CCC3)CC2)c1 (centres undefined)	-17	65	-1	-11	13
CNc1nn(-c2cccc(Cl)c2)nc1N	96*	-5	-6	-12	-66
CC(=O)c1cccc(N=Nc2c(-c3ccccc3)[nH]n(-c3ccccc3)c2=O)c1	-17	-12	2	4	15
CCN(CC)C(=O)Cn1cnc2sc(C(=O)N3CCN(Cc4ccc5c(c4)OCO5)CC3)c(C)c2c1=O	-2	48	-1	6	21
COc1ccc(NC(=O)c2cc3c(=O)n(C)c4ccccc4c3s2)cc1OC	55*	6	-3	-14	41
O=C(Cc1cccs1)Nc1ccc(S(=O)(=O)N2CCCCC2)cc1	24	1	-2	1	66*
O=C(NC(=S)Nc1ccc(S(=O)(=O)Nc2nccs2)cc1)c1cccc(F)c1	-85	0	-18	-8	26
O=c1cc(CSc2nnnn2-c2ccccc2)nc(Nc2ccc(F)cc2)[nH]1	-71	18	7	31*	-57
N#C/C(=C\c1ccc(O)c([N+](=O)[O-])c1)c1nc2ccccc2s1	16	41	1	46*	66*

Bioassay records from PubChem.
